This assay can be described thus: anthelmintic activity against nematode growth – whole organism, log2 fold change (AID 1259336).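 Note: growth scored by imaging after five days at 20 °C.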 Particulars: C. elegans growth, anthelmintic screen; stronger effect = lower value.

Unmarked numbers belong to inactive results. Calls of active or inactive are those of the source. Cut-off read from the data, not from the text of the source: active = log2 fold change growth below about -1.8; inactive = the rest.

Take `CC(C)(C)C(O)C(Oc1ccc(-c2ccccc2)cc1)n1cncn1` (centres undefined): the log2 fold change growth was -0.263.

Consider `Cc1cccc(C(=O)Nc2ccnc(N(C)C3CCN(CC(C)C)CC3)c2)c1`, for which the log2 fold change growth was 0.418.

`CC1COC(Cn2cncn2)(c2ccc(Oc3ccc(Cl)cc3)cc2Cl)O1` (centres undefined): the log2 fold change growth is -0.72.

As for `Nc1c2c(nc3sc4c(c13)CCCC4)CCCC2`, the log2 fold change growth is -0.177.

Regarding `CC1(C)OB(O)c2ccc(C3=NO[C@](c4cc(Cl)c(F)c(Cl)c4)(C(F)(F)F)C3)cc21`, the log2 fold change growth is -2.88.

For the compound `CCc1nn(C)c(C(=O)NCc2ccc(Oc3ccc(C)cc3)cc2)c1Cl`, the log2 fold change growth is -10.9 (active).

`CO/N=C(/C(=O)OC)c1ccccc1CO/N=C(/C)c1cccc(C(F)(F)F)c1`: the log2 fold change growth is -0.187.

In the case of `Cc1nn(C)c(C)c1NS(=O)(=O)c1c(Cl)cc(-c2ccnc(N3CCNCC3)c2)cc1Cl`, the log2 fold change growth was -0.0922.

Take `CO[C@@H]1CN(c2ccc(C#CC3(O)CN4CCC3CC4)c(Cc3ccccc3)n2)C[C@H]1O` (some centres undefined): the log2 fold change growth is -0.086.

As to `O=C1O[C@@H](CO)CN1c1cc(F)c(C2=CCN(Cc3ccccc3)CC2)c(F)c1`, the log2 fold change growth is 0.141.

Consider `O=C1O[C@@H](COc2ccon2)CN1c1cc(F)c(C2=CCN(Cc3ccccc3)CC2)c(F)c1`, for which the log2 fold change growth was 0.114.

For `Cc1cc(C2=NO[C@](c3cc(Cl)c(F)c(Cl)c3)(C(F)(F)F)C2)ccc1C(=O)NCc1ccc2c(c1)C(C)(C)OB2O`, the log2 fold change growth was -0.268.

As to `Cc1nn(Cc2ccccc2)c(Cl)c1C(=O)NC1CCCCCC1`, the log2 fold change growth is 0.0333.

`CO/C=C(\C(=O)OC)c1ccccc1Oc1cc(Oc2ccccc2C#N)ncn1`: the log2 fold change growth was -0.352.
